Unmarked numbers belong to inactive results.
Tested on: Vero E6 infected with SARS-CoV-2
Experiment: inhibition of SARS-CoV-2 cytopathic effect; higher = more antiviral protection, active = above 15
Details: 48 h

Row | Structure (SMILES) | inhibition of SARS-CoV-2 cytopathic effect (1 nM) [%] | inhibition of SARS-CoV-2 cytopathic effect (8.33 nM) [%] | inhibition of SARS-CoV-2 cytopathic effect (100 nM) [%] | inhibition of SARS-CoV-2 cytopathic effect (833.33 nM) [%] | inhibition of SARS-CoV-2 cytopathic effect (10000 nM)
1 | COc1ccc2c(C)nc(Nc3nc(C)c(C)c(O)n3)nc2c1 [madrasin] | -1.29 | 0.26 | 1.24 | 0.66 | 30.8% (active)
2 | CC(C)(C#N)c1cc(Cn2cncn2)cc(C(C)(C)C#N)c1 [anastrozole] | -1.6 | 0.38 | -0.32 | -1.74 | -0.89%
3 | Cn1c(C#N)ccc1-c1ccc2c(c1)C(C)(C)OC(=S)N2 [tanaproget] | 3.59 | 4.95 | 0.34 | 3.55 | 1.06%
4 | Cc1cc(C)nc(NS(=O)(=O)c2ccc(NC(=S)NC(=O)COc3ccc(Br)cc3Cl)cc2)n1 | -1.5 | -0.46 | -0.98 | -2.23 | 0.9%
5 | O=C1N=C2SCCN2C(=O)C1Cc1ccc(Cl)cc1 (stereo not given) [nuclomedone] | -1.33 | -3.69 | 0.26 | 0.58 | -2.17%
6 | COc1ccc(/C=C/C(=O)/C=C(O)/C=C/c2ccc(OC)c(OC)c2)cc1OC | 1.2 | -0.13 | 3.36 | 5.15 | 19.7% (active)
7 | CC(C)[N+](C)(CCC(C(N)=O)(c1ccccc1)c1ccccc1)C(C)C [isopropamide-iodide] | 1.15 | 1.26 | 2.29 | 1.52 | 1.2%
8 | CCC1=C[C@@H]2CN(C1)Cc1c([nH]c3ccccc13)[C@@](C(=O)OC)(c1cc3c(cc1OC)N(C)[C@H]1[C@@](O)(C(=O)OC)[C@H](OC(C)=O)[C@]4(CC)C=CCN5CC[C@]31[C@@H]54)C2 [vinorelbine] | -1.63 | -1.57 | -1.35 | -2.48 | -3.81%
9 | c1ccc2c(c1)CCCc1cc(NCCN3CCOCC3)nnc1-2 | 0.07 | 1.77 | 1.8 | 1.51 | 0.84%
10 | Nc1cc(C(F)(F)F)c(-c2nc(N3CCOCC3)nc(N3CCOCC3)n2)cn1 | -0.85 | 5.6 | 1.97 | 1.89 | -3.26%
11 | COc1cc2c(c(OC)c1OC)-c1c(cc3c(c1OC)OCO3)CC(C)C(C)C2 (stereo not given) [schisandrin-B] | -1.41 | -0.34 | -0.03 | -1.73 | -1.42%
12 | CC1(C)C(=O)N(CCN2CCC(C(=O)c3ccc(F)cc3)CC2)c2ccccc21 | -2.5 | 0.34 | -1.18 | -0.38 | 0.46%
13 | CNCCCN1c2ccccc2CCc2ccccc21 [desipramine] | -0.7 | -0.11 | -1.22 | -1.13 | -2.62%
14 | C=C(C)[C@@H]1CC=C(CO)CC1 [perillyl-alcohol] | 2.64 | -3.02 | 2.99 | 2.39 | -1.2%
15 | O=c1[nH]cnc2c([C@@H]3N[C@H](CO)[C@@H](O)[C@H]3O)c[nH]c12 [forodesine] | -0.75 | 0.06 | -1.79 | -1.77 | -2.56%
16 | COc1ccc(C(=O)c2c(C)n(CCN3CCOCC3)c3cc(I)ccc23)cc1 | -3.57 | -3.84 | -3.42 | -0.63 | 2.05%
17 | COc1cccc2c1C(=O)c1c(O)c3c(c(O)c1C2=O)C[C@@](O)(C(C)=O)C[C@@H]3O[C@H]1C[C@H](N)[C@H](O)[C@H](C)O1 [daunorubicin] | 0.05 | 0.64 | 1.14 | 4.26 | -16.6%
18 | CCn1c(-c2nonc2N)nc2c(C#CC(C)(C)O)ncc(OC[C@H]3CCCNC3)c21 | 2.55 | 4.66 | 3.53 | 5.33 | 4.74%

From the supplement of paper PMC13380429
